Bioassay records as filed in PubChem.
Mcl1 Bid PPI: disrupts binding of human Mcl-1 to Bid peptide; TR-FRET Mcl-1/Bid-Dy647 peptide binding, 1536-well; inhibition, % at 21.7 µM; 220,000 compounds, 0.97% hits;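 active = compounds that cut the binding signal by more than half at the single screening dose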;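 also: His-tagged Mcl-1 with europium anti-His antibody binding Bid BH3 peptide; 0% = Mcl-1 plus peptide wells and 100% = peptide-only wells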
14-3-3 Bad PPI: disrupts binding of bovine 14-3-3 zeta to phospho-Bad peptide; inhibition, % at 21.7 µM; TR-FRET 14-3-3zeta/Dy647-pBad peptide displacement, 1 h; P63103; 220,000 compounds, 0.71% hits;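 active = inhibition above about 70%, limit read from the data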;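 also: 0% = full 14-3-3 plus peptide FRET controls and 100% = background without 14-3-3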
Mcl1-Noxa inh: disrupts binding of human Mcl-1 to Noxa peptide; TR-FRET Mcl-1/Noxa peptide binding, 2 h; Q07820; 220,000 compounds, 1.5% hits; inhibition, % at 21.7 µM; AID 1022;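 active = compounds that cut the protein-peptide binding signal by more than 50% relative to plate controls in a single-dose test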;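 also: His-tagged Mcl-1 with rhodamine Noxa BH3 peptide and terbium anti-His antibody; 0% = Mcl-1 plus Noxa peptide wells and 100% = peptide-only wells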
eIF4E-4G inh: blocks eIF4E binding to eIF4G; P63073+Q04637; TR-FRET eIF4E-eIF4GI(517-606) binding, 2 h; inhibition, % at 21.7 µM; 220,000 compounds, 0.37% hits; AID 782;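 also: 0% = full FRET control wells and 100% = background wells lacking eIF4GI fragment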
Bim-Mcl-1: inhibitors of Bim-Mcl-1 interaction, human; 190,000 compounds, 0.1% hits; AID 1009; inhibition, % at 10 µM; Bead-based flow cytometry, Bim peptide-Mcl-1 binding; in the data active = inhibition above about 40%;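 also: 0% = no compound tracer wells and 100% = peptide blocker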
NCF1 inh: p47phox (human) inhibition | P14598 | p47phox/p22phox peptide binding, fluorescence polarization, 2 h | inhibition, % at 24.7 µM | 220,000 compounds, 0.53% hits;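 also: 0% = p47phox with labelled peptide and 100% = labelled peptide alone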
The depositor's hits bear a star; . = no result shown; ! = not active in a repeat. This is a sample that favours compounds with a hit; in the whole collection about 3.3% have one here.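 The calls were made as follows, unless noted: active = inhibition above about 30% (limit read from the data); inactive = the rest.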

SMILES	Mcl1 Bid PPI	14-3-3 Bad PPI	Mcl1-Noxa inh	eIF4E-4G inh	Bim-Mcl-1	NCF1 inh
CN1CCc2cccc3c2[C@@H]1Cc1ccc(O)c(O)c1-3	9	26	92*	26	10	25
COc1cccc(NC(=O)CSc2nc3ccccc3n2C)c1	85*	6	-9	4	-21	1
CN1CCN(CCCN2c3ccccc3Sc3ccc(Cl)cc32)CC1	45	46	77*	12	-1	110*!
Cc1nc2scc(-c3ccccc3)c2c(=O)n1N=C1C=CC(=O)C=C1	-8	-14	63*	5	1	12
C#CCN1C(=O)S/C(=C/C=C/c2ccc(N(C)C)cc2)C1=O	-39	-10	44	-5	-4	44*
C=CCN(c1ccc(C(=O)Nc2ccc(NC(C)=O)cc2)cc1)S(C)(=O)=O	7	-10	16	-1	0	-4
Nc1ccc(N2CCCCC2)cc1N1CCCCC1	-15	68	76*	19	0	16
C=CCc1ccccc1OCC(O)CN1CCN(c2ccc(C)cc2)CC1 (centres undefined)	-13	72*	19	0	-1	-10
NC(N)=N/N=C/c1ccc(Cl)cc1Cl	51*	0	-2	-2	.	-5
COc1ccc(CN2CCN(C(=O)CC(C)C)CC2)c(OC)c1OC	30	73*	6	77*	-1	3
CSc1ccccc1NC(=O)CN(C1CCCCC1)S(C)(=O)=O	-7	10	0	1	-1	-17
O=C(Nc1ccc(S(=O)(=O)Nc2nccs2)cc1)/C(=C/c1ccccc1Cl)NC(=O)c1ccccc1	-68	6	94*	-9	-12	-29
CCNc1nc(NCC)nc(N/N=C/c2ccc(O)c(O)c2)n1	-45	-13	54*	3	2	-13
CCn1c(=O)c2cc(C(=O)N3CCCC3)sc2c2ccccc21	6	26	13	8	-4	3
O=C(N[C@@H](Cc1ccc(O)cc1)C(=O)O)c1cccnc1	-1	8	-4	-1	-2	-10
COc1ccc(Br)c(OC)c1C(=O)NC(=O)Nc1nc(C)cc(C)n1	-4	0	-3	4	.	-7
Cc1ccc(-n2c(C)cc(/C=C3\NC(=O)NC3=O)c2C)c(C)c1	-10	-3	7	2	-6	-6
O=C1C(Cl)=C(Nc2ccc3cn[nH]c3c2)C(=O)c2ccccc21	-67	-2	93*	-3	.	29
Cc1ccc(N=c2oc3cc(O)ccc3cc2C(N)=O)cc1	-11	-15	17	-6	0	-3
O=C(COC(=O)c1ccc(Br)o1)Nc1ccc(S(=O)(=O)N2CCCC2)cc1	60*	0	44	1	-4	-21
CCOc1ccc(S(=O)(=O)Nc2ccc(O)c(Sc3ncn[nH]3)c2)cc1	-23	-12	9	-2	-1	-2
CCN(C(=O)COC(=O)CNS(=O)(=O)c1ccccc1)c1ccccc1	-5	3	15	-2	1	-5
CCCCn1nc2cc(C(=O)NCc3ccc(OC(F)(F)F)cc3)ccc2c1OC	-13	71*	15	8	-2	-7
COCCn1nnnc1C(C(C)C)N1CCC(Cc2ccccc2)CC1 (centres undefined)	6	84*	19	11	3	-41
CCCC(=O)Nc1nc2ccc(OC)cc2s1	-4	-1	-3	2	-2	-10
SMILES	Mcl1 Bid PPI	14-3-3 Bad PPI	Mcl1-Noxa inh	eIF4E-4G inh	Bim-Mcl-1	NCF1 inh
O=C(c1cccc(F)c1)N1CCN(Cc2ccco2)CC1	-14	61	-9	13	-1	-5
O=C(CSc1nnnn1-c1ccccc1)Nc1nsc(-c2ccc(Cl)cc2)n1	9	22	-33	5	-6	21
O=c1c2ccc([N+](=O)[O-])cc2ncn1Cc1ccccc1C(F)(F)F	-13	-13	25	1	10	-13
CC1CCN(CC(CS(=O)(=O)c2ccc([N+](=O)[O-])cc2)N2CCC(C)CC2)CC1 (centres undefined)	-11	-4	-8	3	.	-6
COC(=O)C(=C/C=C/N1CCOCC1)C(=O)OC	-112	-1	2	-6	.	-12
Cc1nn(-c2cc(N(S(C)(=O)=O)S(C)(=O)=O)c(Cl)cc2Cl)c(=O)n1C	-2	1	9	7	-1	-5
NC1=NC(=O)/C(=C\c2ccco2)S1	-69	21	57*	2	.	-11
CC1CC(C)CN(C(=O)C(C)N(C)CC(=O)Nc2ccc(Cl)cc2)C1 (centres undefined)	37	33	9	5	-2	.
O=C(NCCc1ccccc1)N1CCCC(CNS(=O)(=O)Cc2ccccc2)C1 (centres undefined)	10	-6	54*	-3	0	10
CCOC(=O)c1ccc2c(c1)C1C=CCC1C(C(=O)O)N2 (centres undefined)	62*	65	104*	47*	3	3
CCOc1ccccc1CN1CCN(CC2=Cc3cc(OC)ccc3OC2)CC1CCO (centres undefined)	-86	-6	-6	0	.	-3
Cc1ccc(-c2cc(-c3ccc(F)cc3)c(C#N)c(N)n2)o1	1	-1	46	2	-3	-19
CC1CN(S(=O)(=O)c2cccc(C(=O)OC/C(O)=C(\C#N)c3nc4ccccc4[nH]3)c2)CC(C)O1 (centres undefined)	-24	-6	6	-1	-3	-51
CN(C)CC#CCCCCCCC#CCN(C)C	-7	7	.	-6	-3	-7
O=C(Nc1ccc(C(F)(F)F)cc1)N1CCN(c2ccnc3cc(Cl)ccc23)CC1	39	3	1	6	.	-6
CC(C)CCn1c(S(=O)(=O)O)nc2ccccc21	8	75*	15	-1	0	-5
COc1ccc(-c2nc(-c3ccc(Br)cc3)no2)c(OC)c1	10	16	-5	32*	-1	-14
O=C(OCc1nnc(-c2ccccc2)o1)c1ccc(Cl)cc1	-18	-7	-9	-2	0	-13
CCCCn1nc2cc(C(=O)NCc3cc(C(F)(F)F)cc(C(F)(F)F)c3)ccc2c1OC	-11	.	15	.	-1	-11
CCCCCOc1ccc(NS(C)(=O)=O)cc1	-12	-5	-7	-1	1	-7
OC(c1ccccn1)c1c[nH]c2ccccc12 (centres undefined)	-37	16	0	-6	1	35*
